# Laboratory results as given in ChEMBL document CHEMBL4513216, “Probing the Open Global Health Chemical Diversity Library for Multistage-Active Starting Points for Next-Generation Antimalarials” (ACS Infect Dis, 2020).
# The campaign covered roughly 69,000 compounds. About 8,600 (12%) showed an effect of 50% or more. The list comes from a sample in which strong results are over-represented; it also holds similar structures and randomly drawn compounds.
# Test system: Plasmodium berghei
# Assay: Screen against P. berghei liver stage (PbLuc), transformed with Luciferase, at 10uM
# Assay type: functional, HepG2
# Settings: tested at 10 uM
row,Compound,INHIBITION [%]
1,CCn1c(-c2ccccc2)nn(CC(=O)NCCc2ccc(C)o2)c1=O,-19.1
2,CN1Cc2[nH]nc(COCC3CC3)c2C1,-44.9
3,CC1(c2ccccc2)CCCN(Cc2cncn2C2CCCC2)C1 (stereo unspecified),89.6
4,CCc1nnc2n1CCN(C(=O)CN(CC)CC)C2,49.8
5,CNc1nc(C)c(C(=O)NCC(C)(C)N2CCCCC2)s1,-34.6
6,Cc1cnc(-c2nc(C3CCCN(Cc4cccs4)C3)no2)cn1 (stereo unspecified),14.975
7,Cc1nn(C)c(C)c1C1CCCN1CC(=O)Nc1cc(C(C)C)no1 (stereo unspecified),-1.14
8,CC(C)c1csc(C2CCCN(C(=O)Cn3ccccc3=O)C2)n1 (stereo unspecified),9.25
9,CCC1(c2ccc(NS(=O)(=O)N(C)C)cc2)CCC(=O)NC1=O (stereo unspecified),18.9
10,c1ccc(Cc2nnc(CN3CCc4cncnc4C3)o2)cc1,-31.3
11,O=C(N1CCOCC1)N1CCN(CC(O)c2ccc(F)cc2)CC1 (stereo unspecified),-11.4
12,CNS(=O)(=O)c1cccc(CNC(=O)c2cnn(C)c2C)c1,11.3
13,COc1ccccc1N1CCC(CNS(=O)(=O)c2cccc(C#N)c2)C1 (stereo unspecified),-4.94
14,CC(=O)N1CCc2nc(N3CCCC3)nc(C)c2C1,34.6
15,CN1CC2(CCN(C(=O)c3ccc4c(=O)n(C)cnc4c3)CC2)CC1=O,32.5
16,O=C(Nc1cccc(CN2CCOC2=O)c1)N1CCOCC1,5.14
17,Cc1ccc(-c2nc(CN3CCC(C(=O)N(C)C)CC3)cs2)o1,39.5
18,CCC1=N[C@@]2(CC[C@@H]3CN(C(=O)NCc4ccccc4)C[C@@H]32)C(=O)N1,50
19,CC(C)(C)NC(=O)c1cnc2n1CCCC2,-107
20,Cc1cccc(C(=O)NCc2ccc(N3CCCCC3)nc2)n1,8.48
21,O=C(c1ccoc1)N1CCCC2(CCC(=O)N2Cc2ccncc2)C1 (stereo unspecified),51.2
22,Cc1ccc(C(=O)N2CCC3(CC2)CN(CCN(C)C)C(=O)O3)c(F)c1,42.1
23,Cc1ccc(C(=O)O)cc1CNC(=O)CN1CC(C)(C)[C@@](C)(O)C1,28.7
24,OC(CN1CCN(CC2CCCCC2)CC1)c1ccccc1 (stereo unspecified),93.8
25,CN(C)C(=O)[C@H]1CC[C@@H]2[C@@H](CCN2C(=O)N(C)C)O1,14.2
26,O=C1CSC(C(F)(F)F)c2c(O)nn(C3CCCC3)c2N1 (stereo unspecified),13.1

row,Compound,INHIBITION [%]
1,CC(C)Oc1ccc(CN2CCCC(N3CCOCC3)C2)cc1CO (stereo unspecified),82.9
2,CN(C)C[C@@H]1OC[C@H]2CN(Cc3ccoc3)CC[C@H]21,-87.7
3,Cc1nc(C)c(C(=O)N2CCc3ccc(F)cc3C2C)o1 (stereo unspecified),-11.6
4,CC(C)CNC(=O)[C@H]1C[C@H]2CN(Cc3cccnc3)C[C@@H]1O2,65.9
5,Cc1cc(C)c(C#N)c(NCCn2cnnc2C(C)C)n1,58.9
6,CCC(C)(C)C(=O)Nc1ccc2ccn(CC(=O)NC)c2c1,-3.47
7,O=C(c1cnc(NCc2sccc2Br)c(Cl)c1)N1CCCCC1,24.2
8,Cc1nc(-c2nc(C(=O)NC3CC3)c3ccccn23)cn1C(C)C,43
9,CC(C)c1nccc(CN(C)Cc2cnn(-c3ccccc3)c2)n1,51.7
10,Cc1ccc(CN2CCOC3(COCCN(S(C)(=O)=O)C3)C2)s1 (stereo unspecified),11.4
11,COc1cc(CCC(=O)N2CCC(c3cnccn3)CC2)on1,36.15
12,O=C(c1ccccn1)N1CCC2(CCCN(c3nncs3)C2)C1 (stereo unspecified),28.5
13,CC/N=c1\nc(NCC)nc2n1C(O)(Nc1cccc(Cl)c1Cl)CS2 (stereo unspecified),28.6
14,CCc1cnc(CN(C)C(=O)NC2CCN(c3ccccc3)C2)s1 (stereo unspecified),-53.7
15,Cc1csc(CNC(=O)NC(C)c2ccc3c(c2)OCCO3)n1 (stereo unspecified),44.9
16,CC(C)Cc1nc(CCn2cncn2)n(-c2ccc3c(c2)OCCO3)n1,41.2
17,Cc1ccsc1C(=O)N1CCc2ncc(Cn3cccn3)n2CC1,29.4
18,O=C1[C@H]2CN(Cc3ccccc3)C[C@H]2CN1CCN1CCCC1,-55.3
19,NC(=O)N1CC2(CCNCC2)c2cc(Cl)ccc21,19.1
20,CCc1ncc(CN2CCCC3(CCC(=O)N(CCC(C)C)C3)C2)cn1 (stereo unspecified),0.818
21,CC(=O)N1CCCC1(C(=O)N1CCCC1)c1cnccn1 (stereo unspecified),6.35
22,O=C(C1CCC1)N1CCC2(COCc3cnc(N4CCOCC4)nc32)C1 (stereo unspecified),-4.56
23,CCc1cc(N[C@@H](CO)C(N)=O)n2nc(C)c(C)c2n1,54.4
24,CCc1cc(NCCc2cccnc2)n2nc(C)c(C)c2n1,-1.6
25,CN1CC2(CCN(C(=O)c3ccc4c(=O)n(C)cnc4c3)C2)OC1=O (stereo unspecified),88.2
26,Cc1noc(NCc2cn(C)nc2-c2cccnc2)n1,41.5

row,Compound,INHIBITION [%]
1,CCCc1cc(C(=O)N[C@@H]2CCC[C@@H](N3CCCC3)[C@@H]2O)no1,13.7
2,CC[C@@H](CO)Nc1cc(-c2cn[nH]c2)ncn1,50.1
3,CCN(CC)C1COc2ccc(Br)cc2C1=O (stereo unspecified),39.7
4,OC(CNCCc1nnc2ccccn12)c1ccc(F)c(F)c1 (stereo unspecified),-55.3
5,CCc1cc(N2CCC(n3cc(C(=O)NCC(C)C)nn3)CC2)ncn1,71.4
6,CN1C[C@@H](C(=O)N(C)C)[C@@]2(CCc3ccccc3C(=O)N2)C1,4.41
7,CN(C)c1cc(C(=O)N2CCN(c3cc(C#N)ccn3)CC2)ccn1,-8.95
8,O=C(O)c1ccccc1-c1ccc(CNC(=O)C2CCOCC2)cc1,56.6
9,CCS(=O)(=O)N1CCC2(CN(c3cccc(C)n3)C2)C1,18.5
10,c1cc(CNCc2ccc3c(c2)CCO3)cc(N2CCOCC2)n1,-1.58
11,Cc1ccccc1-n1cc(CNC(=O)CC2C(=O)NCCN2C)cn1 (stereo unspecified),4.68
12,Cc1nc(C)n(CC2CCCN(Cc3cn4c(C)cccc4n3)C2)n1 (stereo unspecified),5.03
13,CNC(=O)c1[nH]nc2ccc(I)cc12,77.7
14,Cc1nn(C)c2nc(N(C)CC3CCN(CC(C)C)C3)sc12 (stereo unspecified),74.3
15,CN(C)CCOCc1nnc2n1CCN(Cc1ccc(F)cc1)CC2,69.8
16,CCN(CC)S(=O)(=O)c1csc(C(=O)N2CCC(C(N)=O)CC2)c1,49.9
17,CS(=O)(=O)N1CCc2c(cccc2NC(=O)Nc2ccccn2)C1,19.2
18,CC(C)OCC(=O)N1CCC(c2ncncc2-c2ccnc(N)c2)C1 (stereo unspecified),8.12
19,O=C(NC1CC1)c1ccnc(-c2cc(NCCO)nc3[nH]ccc23)c1,-20.1
20,CS(=O)(=O)c1snnc1C1CCCN(Cc2ccncc2)C1 (stereo unspecified),9.93
21,O=C([C@@H]1CC[C@@H]2[C@@H](CCN2Cc2cccc(F)c2)O1)N1CCCCO1,-7.48
22,CN1CCC(c2nnc(CN3CCOCC3)n2C)CC1,27.7
23,c1cc(-c2nc3c(c(NCCc4c[nH]cn4)n2)CCNCC3)ccn1,5.41
24,COCCN1C(=O)C[C@H]2[C@H]1CCN2Cc1cccc(C#N)c1,33.5
